According to PubChem BioAssay (NCATS):
Results filed as inconclusive are left out. Calls of active or inactive are those of the source. The call rests on the fitted dose curve; in most records, active means well fitted curve in the direction sought with a large enough effect; inconclusive means small, poorly fitted or top-dose-only effect, or another doubt; inactive means no such curve, though single readings can be large; an effect the other way counts as inactive or inconclusive.

What was measured:
[1] = molecular target: Cellular tumor antigen p53 (Homo sapiens) (UniProt P04637); experiment: Primary qHTS for small molecule compounds that upregulate eGFP-tagged delta133p53alpha (in N-terminal) cells. (AID 2060322); conditions: NCI-H358 eGFP-delta133p53alpha fluorescence, 24 h; activation: stronger effect = higher value;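 further: cells pre-induced with doxycycline then dosed without doxycycline; series mostly up to about 56 µM; 0% = DMSO vehicle and 100% = reference activator; nearly all actives have a fitted effect of over 75% in size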
In short: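 NCI-H358 cells pre-induced 24 h with 10 ng/ml doxycycline for eGFP-delta133p53alpha, plated dox-free and exposed 24 h at 37C to titrated compounds. Fixed, Hoechst-stained; gated GFP peak intensity by laser scanning cytometry, normalized to DMSO (0%) and 57.5 uM 5-azacytidine (100%).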

[2] = molecular target: Aldehyde dehydrogenase, mitochondrial (Homo sapiens) (UniProt P05091); experiment: qHTS for Inhibitors of the Aldehyde Dehydrogenase Family (ALDH2) Primary screen (AID 2061308);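 further: plate controls were vehicle for no effect and reference inhibitor for full effect; nearly all actives have a fitted effect of over 55% in size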
[3] = molecular target: Retinaldehyde dehydrogenase 3 (Homo sapiens) (UniProt P47895); experiment: qHTS for Inhibitors of the Aldehyde Dehydrogenase Family (ALDH1A3) Primary screen (AID 2061315);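 further: plate controls were DMSO vehicle for no effect and reference inhibitor for full effect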

Chain of Cellular tumor antigen p53 (Homo sapiens) (P04637 whole entry, looked up): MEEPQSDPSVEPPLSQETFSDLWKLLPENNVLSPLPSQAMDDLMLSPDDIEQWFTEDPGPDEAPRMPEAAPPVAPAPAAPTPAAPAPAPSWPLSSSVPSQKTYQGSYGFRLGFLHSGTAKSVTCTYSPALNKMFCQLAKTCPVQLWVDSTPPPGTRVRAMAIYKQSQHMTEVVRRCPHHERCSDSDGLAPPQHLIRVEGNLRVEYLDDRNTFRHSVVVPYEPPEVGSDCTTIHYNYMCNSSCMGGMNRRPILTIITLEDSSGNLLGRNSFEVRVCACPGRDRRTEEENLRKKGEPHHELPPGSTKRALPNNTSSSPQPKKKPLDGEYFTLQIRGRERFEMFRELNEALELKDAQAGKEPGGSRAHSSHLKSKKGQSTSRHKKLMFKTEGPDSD

C=C1C2(CCC(=O)OC2(C)C)CC(OC(=O)/C(C)=C/C)C2(C)C13OC14C(=O)OC(C)(C(=O)C12C(=O)OC4C)C3OC(C)=O (configuration not stated)
inactive: activation [1] -0.763% | Potency [2] | Potency [3]

C=CC(C)(C)C1(CC2NC(=O)C3CCCN3C2=O)C(=O)Nc2cc3c(cc21)C=CC(C)(C)O3 (configuration not stated)
inactive: activation [1] 6.87% | Potency [2] | Potency [3]

CC1(C)CCC[C@]2(C)C1CC=C(CO)[C@H]2CC/C(=C/CO)CO (some centres not stated)
inactive: activation [1] -15.3% | Potency [2] | Potency [3]

CC(=O)OC1CC2(C)C3=CCC4(C)C5C(O)C(O)C(C(C)C)C5(C)CCC4(C)C3CCC2C(C)(C)C1OC1OC(CO)C(O)C(O)C1O (configuration not stated)
inactive: activation [1] -1.53% | Potency [2] | Potency [3]
